Data reported in PubChem BioAssay (Tox21).
Records with an inconclusive call do not appear. Values without a mark were called inactive. The source made the active and inactive calls. Calls come from the whole dose curve; as a rule, active = well fitted inhibition curve with a large enough effect in the repeat runs; inconclusive = weak or mixed curves; inactive = flat fitted curve, though single readings scatter.

Target: Voltage-gated inwardly rectifying potassium channel KCNH2 (Homo sapiens) (UniProt Q12809)
Test: Human Ether-a-go-go-Related Gene (hERG) channel small molecule antagonists: fluorescence cell-based qHTS assay (AID 1671200); note: nearly all actives have a fitted effect of over 50% in size
Conditions: hERG-U2OS cells, FluxOR thallium flux fluorescence; series mostly up to 76.8 µM; activity change, negative = inhibition: at the top concentration
Outline: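 Thallium flux as potassium surrogate: FluxOR II dye loaded 1 h at room temperature into hERG-expressing U2OS cells, then stimulus buffer added after 10 min. Kinetic 480 nm excitation/540 nm emission read, 2 min.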
% is set by controls: 0 for no effect and ±100 for the full control effect.

Chain of Voltage-gated inwardly rectifying potassium channel KCNH2 (Homo sapiens) (Q12809 whole entry, looked up): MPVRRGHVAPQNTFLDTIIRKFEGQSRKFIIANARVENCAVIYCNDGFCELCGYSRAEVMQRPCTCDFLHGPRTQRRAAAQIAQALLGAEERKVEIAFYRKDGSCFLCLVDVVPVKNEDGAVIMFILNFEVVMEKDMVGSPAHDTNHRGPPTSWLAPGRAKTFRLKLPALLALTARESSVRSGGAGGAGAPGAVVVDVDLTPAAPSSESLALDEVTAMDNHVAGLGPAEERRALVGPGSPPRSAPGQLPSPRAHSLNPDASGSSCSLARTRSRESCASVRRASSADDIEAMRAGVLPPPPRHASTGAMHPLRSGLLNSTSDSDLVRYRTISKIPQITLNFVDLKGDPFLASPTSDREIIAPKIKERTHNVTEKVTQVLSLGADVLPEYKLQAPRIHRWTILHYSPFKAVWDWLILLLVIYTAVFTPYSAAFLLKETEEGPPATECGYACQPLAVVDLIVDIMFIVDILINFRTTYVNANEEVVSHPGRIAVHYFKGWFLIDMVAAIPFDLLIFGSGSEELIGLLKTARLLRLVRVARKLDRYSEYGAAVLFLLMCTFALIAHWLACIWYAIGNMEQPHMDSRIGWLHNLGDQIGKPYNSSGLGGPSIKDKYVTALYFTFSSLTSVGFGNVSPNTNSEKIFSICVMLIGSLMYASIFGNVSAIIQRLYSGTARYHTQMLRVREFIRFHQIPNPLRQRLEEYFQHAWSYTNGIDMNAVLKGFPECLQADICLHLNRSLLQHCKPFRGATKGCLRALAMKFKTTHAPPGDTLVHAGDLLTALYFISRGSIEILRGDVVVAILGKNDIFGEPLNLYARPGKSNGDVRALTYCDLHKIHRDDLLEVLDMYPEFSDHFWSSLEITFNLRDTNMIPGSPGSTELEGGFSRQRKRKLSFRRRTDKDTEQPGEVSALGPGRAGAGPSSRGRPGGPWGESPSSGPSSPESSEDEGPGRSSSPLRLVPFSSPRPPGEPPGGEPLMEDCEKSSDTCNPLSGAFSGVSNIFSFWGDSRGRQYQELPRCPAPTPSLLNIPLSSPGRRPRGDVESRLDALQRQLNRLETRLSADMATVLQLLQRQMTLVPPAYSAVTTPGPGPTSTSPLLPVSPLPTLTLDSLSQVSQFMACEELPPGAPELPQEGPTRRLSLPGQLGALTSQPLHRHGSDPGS

In order of rising “activity change, negative = inhibition” value:
1. CCN(CC)CCOCCOC(=O)C1(c2ccccc2)CCCC1  -26.8% [at 35.3 µM]
2. Nc1c2c(nc3ccccc13)CCCC2O (centres undefined)  -22.2% [at 35.3 µM]
3. Cc1nc2c([nH]1)c(=O)n(C)c(=O)n2Cc1ccco1  -7.38% [at 35.3 µM]
4. CCCN1CCCC[C@H]1C(=O)Nc1c(C)cccc1C  -4.26% [at 35.3 µM]
5. NS(=O)(=O)c1cc(C(=O)O)cc(N2CCCC2)c1Oc1ccccc1  -3.52% [at 35.3 µM]
6. C[N+](C)(C)CC(O)CC(=O)[O-] (centres undefined)  -3.06% [at 35.3 µM]
7. CC(=O)OCC(CCn1cnc2cnc(N)nc21)COC(C)=O  -0.233% [at 35.3 µM]
8. N=c1nc(N2CCCCC2)cc(N)n1O  -0.056% [at 35.3 µM]
9. Nc1nc2c(ncn2COC(CO)CO)c(=O)[nH]1  0.75% [at 35.3 µM]
10. CN1CC(=O)NC1=N  1.35% [at 35.3 µM]
11. Cc1sccc1Br  1.85% [at 35.3 µM]
12. CC1(C)CO[C@@H](CC(=O)O)CN1  3.02% [at 35.3 µM]
13. NC(CSCC(=O)O)C(=O)O (centres undefined)  3.71% [at 35.3 µM]
14. CC[N+](C)(C)c1cccc(O)c1  4.64% [at 35.3 µM]
15. O=C(O)c1ccccc1OP(=O)(O)O  7.65% [at 35.3 µM]

In order of rising “activity change, negative = inhibition” value:
1. O=C1OC(=O)C2CCCCC12 (centres undefined)  -14.9%
2. O=Cc1cccc([N+](=O)[O-])c1  -9.33%
3. CS(=O)(=O)O  0.207%
4. CC/C=C\CC/C=C/C(OCC)OCC  0.822%
5. CC/C=C\CCOC(C)=O  1.22%
6. O=[N+]([O-])c1ccc(F)cc1F  2.32%

O=C(O)CN(CCOCCOCCN(CC(=O)O)CC(=O)O)CC(=O)O showed an activity change, negative = inhibition of 0.825% [at 0.29 µM].

CC(=O)OC/C=C(\C)CC/C=C(\C)CCC=C(C)C was tested, and the Potency was “inactive”.

For Cc1cccn2c(=O)c(-c3nnn[nH]3)cnc12, the activity change, negative = inhibition was 0.271% [at 15.8 µM].
